Our source for the z-score and composite z-score values is PubChem BioAssay.

The source made the active and inactive calls.

The nature of assay [1]: E. coli DRC41 culture turbidity changes, primary screen, E. coli filamentation inducer project, strain DRC41, OD650, 48 h (AID 1152).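 Also: E. coli MC1000 strain DRC41 lacking acrAB efflux pump and sulA.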 As to conditions: E. coli DRC41 (acrAB sulA), higher = more signal, called active from +8 up or from −8 down.
The nature of assay [2]: small-molecule binders of probe aLefty1, primary screen, biochemical, small-molecule microarray, 635/667 nm fluorescence (AID 1153).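 Also: score merges spot fluorescence with signal-to-noise ratio from the scanned slide images.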 As to conditions: higher = more signal.
The nature of assay [3]: PSAC antagonists in infected red cells, primary screen, cell-based, P. falciparum Indochina, OD700, 1 h (AID 1154). As to conditions: P. falciparum Indochina infected RBC osmotic lysis, higher = more signal, called active from +8 up or from −8 down.
Assay [4] in a line: PSAC antagonists in infected red cells, primary screen, cell-based, P. falciparum Indochina, OD700, 2 h (AID 1155).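 Also: lysis reports solute entry through the parasite surface anion channel PSAC; channel blockers reduce lysis of infected cells.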 As to conditions: P. falciparum Indochina infected erythrocytes, osmotic lysis OD700; higher = more signal, called active from +8 up or from −8 down.
Assay [5] in a line: osmotic lysis modulators in infected erythrocytes, primary screen, PSAC antagonist project, cell-based, P. falciparum Indochina, OD700, 3 h (AID 1156). As to conditions: higher = more signal, called active from +8 up or from −8 down.
The nature of assay [6]: PSAC antagonists in infected red cells, primary screen, cell-based, P. falciparum Indochina, OD700, 18 h (AID 1157). As to conditions: P. falciparum Indochina infected erythrocytes, osmotic lysis OD700, 18 h; higher = more signal, called active from +8 up or from −8 down.
A short description of assay [7]: modulators of S6 phosphorylation in cells, primary screen, cell-based, A549, cytoblot, luminescence, serum-stimulated (AID 1158).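 Also: serum-stimulated A549 lung adenocarcinoma cells; signal is phosphorylated S6 detected by cytoblot immunostaining with HRP secondary.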 As to conditions: A549 phospho-S6 cytoblot, 5 h, higher = more signal.
Assay [8] has as its target NADPH oxidase 2 (Homo sapiens) (UniProt P04839). The assay can be described thus: NOX2-dependent H2O2 signal modulators, primary screen, NOX inhibitor project, cell-based, HEK293-NOX2, PMA-stimulated, Amplex Red fluorescence (AID 1159). Also: test concentration not given here. As to conditions: 45 min, higher = more signal, called active from +8 up or from −8 down.
Assay [9] deals with NADPH oxidase 4 (Homo sapiens) (UniProt Q9NPH5). Briefly: NOX4-dependent H2O2 signal modulators, primary screen, NOX inhibitor project, cell-based, HEK293-NOX4, tetracycline-induced, Amplex Red fluorescence (AID 1160). As to conditions: 45 min, higher = more signal, called active from +8 up or from −8 down.
Sequence of NADPH oxidase 4 (Homo sapiens) (Q9NPH5 whole entry, looked up): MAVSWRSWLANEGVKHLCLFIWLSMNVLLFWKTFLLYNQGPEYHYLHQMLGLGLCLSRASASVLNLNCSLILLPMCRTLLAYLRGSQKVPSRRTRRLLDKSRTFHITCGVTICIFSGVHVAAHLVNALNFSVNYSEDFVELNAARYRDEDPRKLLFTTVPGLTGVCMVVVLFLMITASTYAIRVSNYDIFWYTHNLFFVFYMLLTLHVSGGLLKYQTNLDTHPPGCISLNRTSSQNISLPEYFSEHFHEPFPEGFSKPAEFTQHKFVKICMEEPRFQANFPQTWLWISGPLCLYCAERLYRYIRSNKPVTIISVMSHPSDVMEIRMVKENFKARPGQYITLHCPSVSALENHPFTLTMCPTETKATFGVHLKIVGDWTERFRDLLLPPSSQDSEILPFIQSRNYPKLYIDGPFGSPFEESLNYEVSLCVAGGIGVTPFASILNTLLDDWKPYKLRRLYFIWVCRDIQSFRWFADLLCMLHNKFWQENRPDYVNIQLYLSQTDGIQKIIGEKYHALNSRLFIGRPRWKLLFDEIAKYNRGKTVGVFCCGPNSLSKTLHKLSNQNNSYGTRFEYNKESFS
In assay [10] the target is NADPH oxidase 5 (Homo sapiens) (UniProt Q96PH1). Briefly: NOX5-dependent H2O2 signal modulators, primary screen, NOX inhibitor project, cell-based, HEK293-NOX5, Amplex Red fluorescence (AID 1161). As to conditions: HEK293-NOX5, ionomycin, 45 min, higher = more signal.
Sequence of NADPH oxidase 5 (Homo sapiens) (Q96PH1 whole entry, looked up): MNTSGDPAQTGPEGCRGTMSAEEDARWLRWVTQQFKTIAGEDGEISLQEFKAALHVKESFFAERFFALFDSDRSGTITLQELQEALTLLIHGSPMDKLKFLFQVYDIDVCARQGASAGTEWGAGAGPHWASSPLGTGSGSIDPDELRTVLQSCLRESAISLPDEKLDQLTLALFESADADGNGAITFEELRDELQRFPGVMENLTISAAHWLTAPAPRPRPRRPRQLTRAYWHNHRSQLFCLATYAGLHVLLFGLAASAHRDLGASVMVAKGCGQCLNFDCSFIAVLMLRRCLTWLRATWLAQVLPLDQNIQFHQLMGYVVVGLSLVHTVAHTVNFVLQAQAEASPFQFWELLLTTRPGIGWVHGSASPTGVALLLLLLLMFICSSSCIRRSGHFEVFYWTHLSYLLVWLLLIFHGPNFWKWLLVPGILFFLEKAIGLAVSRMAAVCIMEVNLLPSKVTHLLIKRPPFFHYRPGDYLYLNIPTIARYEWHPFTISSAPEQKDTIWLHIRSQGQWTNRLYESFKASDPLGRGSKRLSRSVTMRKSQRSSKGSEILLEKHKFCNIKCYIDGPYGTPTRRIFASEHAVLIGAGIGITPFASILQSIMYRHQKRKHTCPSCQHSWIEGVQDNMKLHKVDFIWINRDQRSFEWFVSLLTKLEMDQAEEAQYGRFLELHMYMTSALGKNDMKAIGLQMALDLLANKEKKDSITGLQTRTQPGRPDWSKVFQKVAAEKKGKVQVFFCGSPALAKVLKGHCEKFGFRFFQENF

Sequence of NADPH oxidase 2 (Homo sapiens) (P04839 whole entry, looked up): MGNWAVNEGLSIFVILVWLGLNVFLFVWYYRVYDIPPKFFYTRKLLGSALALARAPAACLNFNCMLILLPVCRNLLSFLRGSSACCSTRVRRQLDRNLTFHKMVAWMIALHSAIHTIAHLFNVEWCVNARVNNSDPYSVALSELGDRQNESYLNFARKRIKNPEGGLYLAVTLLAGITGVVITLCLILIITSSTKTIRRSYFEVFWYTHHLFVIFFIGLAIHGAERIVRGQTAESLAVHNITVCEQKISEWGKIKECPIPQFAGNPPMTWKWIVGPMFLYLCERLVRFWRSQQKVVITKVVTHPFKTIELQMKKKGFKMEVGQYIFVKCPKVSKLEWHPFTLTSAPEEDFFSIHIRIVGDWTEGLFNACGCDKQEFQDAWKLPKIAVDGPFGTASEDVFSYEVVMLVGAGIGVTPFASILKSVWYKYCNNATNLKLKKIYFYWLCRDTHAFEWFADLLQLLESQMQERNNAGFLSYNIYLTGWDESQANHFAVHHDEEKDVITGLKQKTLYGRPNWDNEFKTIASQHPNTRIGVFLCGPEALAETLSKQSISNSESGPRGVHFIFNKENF

As for `COCCOC(=O)N1C(=O)[C@@]2(c3cc(C#Cc4ccc(OC)cc4)ccc31)[C@H](C(N)=O)[C@H]1C(=O)O[C@H](c3ccccc3)[C@H](c3ccccc3)N1[C@@H]2c1ccc(OCCO)cc1`, the z-score in [1] is 0.79 (inactive); in assay [3], 21.2 (active); in [4], 5.69 (inactive); in [5], 1.75 (inactive); in [6] it was 1.95 (inactive); in assay [7], -0.0813. Besides, the z-score was 0.933 (inactive) in assay [8], -0.164 (inactive) in assay [9] and 1.86 in assay [10]. The molecule also showed a composite z-score in assay [2] of 1.45.
With `[N-]=[N+]=NCc1ccccc1[C@H]1OC(c2ccc(OCCCO)cc2)=N[C@@]1(Cc1ccccc1N=[N+]=[N-])C(=O)N1CCCCC1`, the z-score in [1] was 0.369 (inactive); in [3], 27.7 (active); in [4] it was 21.4 (active); in assay [5] it was 2.7 (inactive); in assay [6], 4.56 (inactive); in assay [7], -0.0152. In addition, the z-score in assay [8] was -2.52 (inactive); in [9], 0.328 (inactive); in assay [10], -0.575. For the same molecule, in [2], the composite z-score amounted to 0.72.
In the case of `C=CC[C@@]1(C(=O)NCCN2CCOCC2)N=C(c2ccc(OCCCO)cc2)O[C@@H]1c1ccccc1`, the z-score in [1] is -0.302 (inactive); in [3] it was 18.7 (active); in assay [4], 3.03 (inactive); in assay [5], 1.55 (inactive); in assay [6], 0.863 (inactive); in [7], -0.501. For the same molecule, the z-score in assay [8] is 0.48 (inactive); in assay [9], 0.62 (inactive); in assay [10] it was -0.092. The composite z-score in assay [2] is 0.562.
Turning to `C=C(COC)C(=O)CC[C@H](OC(=O)c1ccccc1-c1ccccc1C(=O)O)c1ccc(CO)o1`, the z-score was -0.093 (inactive) in [1]; 1.77 (inactive) in assay [3]; 0.404 (inactive) in assay [4]; 1.38 (inactive) in assay [5]; 0.161 (inactive) in [6]; -0.121 in [7]. The z-score in assay [8] was -0.0961 (inactive); in [9], -0.0962 (inactive); in [10], -0.0437. Also, the composite z-score in [2] is -0.0954.
With `CN(C)CCCNC(=O)[C@@]1(Cc2ccccc2I)c2ccccc2C(=O)N(Cc2ccccc2Cl)[C@H]1c1ccc(CO)cc1`, the z-score in [1] was -2.91 (inactive); in assay [3] it was 10.7 (active); in assay [4], 0.867 (inactive); in assay [5], -0.613 (inactive); in assay [6], 0.524 (inactive); in assay [7], -1.27. The figures for the z-score in [8], in assay [9] and in [10] were -10.2 (active), -4.71 (inactive) and -5.47, respectively. In assay [2], this molecule gave a composite z-score of 0.208.
For `O=c1c2ccc(Br)cc2nc(-c2ccccc2)n1Cc1cccc(O)c1`, the z-score is 0.421 (inactive) in assay [1]; 15.7 (active) in assay [3]; 3.45 (inactive) in [4]; 0.386 (inactive) in [5]; 1.73 (inactive) in assay [6]; -0.404 in assay [7]. Besides, the z-score in [8] was -1.84 (inactive); in [9], -1.05 (inactive); in assay [10] it was -1.99. The molecule also displayed a composite z-score in assay [2] of 0.748.
For `CCCC=C(CCC)[C@@H](NS(=O)(=O)c1cccc2cccnc12)c1ccc(C(=O)OC)cc1`, the z-score in assay [1] was -1.2 (inactive); in [3] it was -0.643 (inactive); in [4], -0.299 (inactive); in assay [5], -0.722 (inactive); in assay [6], -1.19 (inactive); in [7], 0.393. Besides, the z-score was 0.0603 (inactive) in assay [8], 0.212 (inactive) in assay [9] and 2 in assay [10]. This molecule registered a composite z-score in assay [2] of 0.968.
Take `CCCCCCCCCCC(O)C1C=CC2C(=O)NC(=O)C2N1Nc1ccccn1` (stereo not given): the z-score in assay [1] is -8.86 (active); in [3], 19.9 (active); in assay [4], 6.41 (inactive); in [5], -0.0795 (inactive); in assay [6] it was 2.71 (inactive); in assay [7], -1.18. Moreover, the z-score in assay [8] was -2.33 (inactive); in assay [9] it was -5.71 (inactive); in [10] it was -0.309. This molecule displayed a composite z-score in assay [2] of 0.0312.
Turning to `COC(=O)[C@@]1(Cc2ccccc2N=[N+]=[N-])N=C(c2ccc(OCCCO)cc2)O[C@H]1c1ccccc1`, the z-score in assay [1] was -0.734 (inactive); in assay [3], 22.9 (active); in assay [4], 8.4 (active); in [5] it was 0.0321 (inactive); in assay [6], 2.28 (inactive); in assay [7], 0.0781. Besides, the figures for the z-score in [8], in assay [9] and in assay [10] were -2.34 (inactive), 0.355 (inactive) and -1.76, respectively. This molecule also returned a composite z-score in assay [2] of 0.406.
Turning to `COC(=O)[C@H]1N=C(c2ccc(OCCCO)cc2)O[C@H]1c1ccccc1CN=[N+]=[N-]`, the z-score in assay [1] was 0.495 (inactive); in assay [3] it was 24 (active); in assay [4], 7.57 (inactive); in assay [5], 1.35 (inactive); in assay [6] it was 1.11 (inactive); in [7], -0.221. Also, the z-score in [8] was -0.102 (inactive); in assay [9] it was 1.43 (inactive); in assay [10] it was 0.352. The molecule further displayed a composite z-score in assay [2] of 0.938.
In the case of `CCCN1C(=O)[C@@]2(Cc3ccccc3)N=C(c3ccc(OCCCO)cc3)O[C@H]2c2ccccc21`, the z-score in assay [1] was 0.299 (inactive); in assay [3], 32.7 (active); in assay [4], 33.7 (active); in assay [5], 3.01 (inactive); in assay [6] it was 5.2 (inactive); in assay [7], -0.149. Further, the z-score in [8] is -2.69 (inactive); in assay [9], -0.584 (inactive); in assay [10], -1.79. In [2], this molecule gave a composite z-score of 0.572.
For `NC(=O)[C@H]1[C@@H]2C(=O)O[C@@H](c3ccccc3)[C@@H](c3ccccc3)N2[C@@H](c2ccc(O)cc2)[C@]12C(=O)Nc1ccc(C#CC3(O)CCCCCC3)cc12`, the z-score in assay [1] is 0.359 (inactive); in [3] it was 2.63 (inactive); in [4], -0.436 (inactive); in assay [5], 0.67 (inactive); in [6], -1.08 (inactive); in assay [7], 1.54. For the same molecule, the z-score in assay [8] was 0.487 (inactive); in assay [9] it was -0.429 (inactive); in assay [10] it was -2.14. The molecule further had a composite z-score in [2] of 0.354.
